# From PubChem
# This excerpt belongs to a sample that is enriched for hits.
# Methyltransferases = Primary Screen for Target Class Profiling of Small Molecule Inhibitors of Methyltransferases; AID 1745853, 2022; calls only at 40 µM; 3.9% of 25,000 active; purified enzyme, MTase-Glo SAH luminescence; hits give low values; call rule not given here
#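 Each enzyme was reacted with SAM and its substrate, with compounds tested once at 40 uM; SAH formed was read by MTase-Glo luminescence.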
# MTase-Glo counter = inhibits MTase-Glo coupling enzymes without methyltransferase. Potency, µM (highest dose often 57.3 µM), most hits filed as inhibitors. shares compounds with Methyltransferases. 6% of 180 active. MTase-Glo coupled enzymes, SAH conversion luminescence, no MTase; active means well fitted inhibition curve with a large enough effect; inconclusive means small, poorly fitted or top-dose-only effect
# Calls only; – = inactive; ? = inconclusive; + = active, no number.
SMILES,Methyltransferases,others
COc1ccc(-c2[nH]nc3ncc(C(=O)N4CCC(c5ccccc5)CC4)nc23)c(C)c1,+,MTase-Glo counter=–
COc1ccc(-c2cc3c(cn2)CN(CCc2ccccc2)CCN3)cc1OC,+,MTase-Glo counter=?
COC(=O)c1cc2n(n1)CC(C)(C(=O)NC1CCCCCC1)N(c1ccc(F)cc1C)C2=O (stereo not drawn),–,
COC(=O)c1cc(COc2ccc3c(-c4ccccc4)cc(=O)oc3c2)c(C)o1,–,
COc1cc(Nc2nc3c(s2)CCCC3c2ccccc2)ccc1-n1cnc(C)c1 (stereo not drawn),–,
CC(=O)Nc1ccc(S(=O)(=O)N2C[C@@H]3C[C@H](C2)c2c(-c4ccc(OC(F)(F)F)cc4)ccc(=O)n2C3)cc1,–,
CCNc1ncc(CN2CCN(c3ccncc3)CC2)cn1,+,MTase-Glo counter=–
CCC1CCCCN1CCCNC(=O)c1cc2n(n1)CC(C)(C(=O)NC1CCCC1)N(C)C2=O (stereo not drawn),–,
Fc1ccccc1-c1noc(NCCc2ccc(Cl)cc2)n1,–,
O=C(NCc1cccc(F)c1)c1nc2c(o1)CCN(CC1CCCC1)CC2,+,MTase-Glo counter=–
C=C[C@H]1[C@H](O[C@@H]2O[C@H](CO)[C@@H](O)[C@H](O)[C@H]2O)OC=C2C(=O)OCC[C@]21O,–,
CC1(C(=O)NCc2ccccc2)Cn2c(nc3ccccc32)C(=O)N1Cc1ccc(Cl)cc1 (stereo not drawn),–,
COc1ccc(CCNC(=O)c2cc3n(n2)CC(C)(C(=O)NCc2ccccc2)N(C)C3=O)c(OC)c1 (stereo not drawn),–,
O=C1NCCN1C1CCN(Cc2cccnc2)CC1,–,
COc1ccc(-c2cc(C(=O)NCc3cccnc3)c3c(c2)N(C)CCO3)cc1OC,+,MTase-Glo counter=–
CCC(C(=O)N1CCN(c2ccccn2)CC1)n1ccc2cc(S(=O)(=O)N3CCCCC3)ccc21 (stereo not drawn),–,
COc1cc([C@@H]2Oc3c(OC)cc(CCCO)cc3[C@@H]2CO[C@@H]2O[C@H](CO)[C@@H](O)[C@H](O)[C@H]2O)ccc1O,–,
COCc1nncn1C1CCN(S(=O)(=O)c2ccc(Br)cc2)CC1,–,
COc1ccc(NC(=O)N2CCc3c2ccc2ccccc32)cc1N1CCN(C)CC1,–,
COc1ccc(CNc2cc3c(cn2)CN(Cc2ccccc2)CCN3)cc1OC,+,MTase-Glo counter=–
CC(C)CC1(C(=O)OCc2ccc(O[C@@H]3O[C@H](CO)[C@@H](O)[C@H](O)[C@H]3O)cc2)CC(=O)OC(C(=O)O)CC(=O)OCC2OC(O1)C(OC(=O)/C=C/c1ccc(O)cc1)C(O)C2O (stereo partly drawn),–,
Cn1c(=O)c2ccc(C(=O)NC3CCCCC3)cc2n2c(=O)n(Cc3ccc(N4CCCC4=O)cc3)nc12,–,
CN(Cc1nccs1)C(=O)CC(c1ccccc1)c1cccc(Cl)c1 (stereo not drawn),–,
CC1(C(=O)NCc2ccc(Cl)cc2)Cn2c(ccc2-c2ccco2)C(=O)N1CCC1=CCCCC1 (stereo not drawn),–,
COC(=O)c1cc2n(n1)CC(C)(C(=O)NC1CCCCCC1)N(c1cc(C)cc(C)c1)C2=O (stereo not drawn),–,
SMILES,Methyltransferases,others
CC(C)Cn1c(=O)c2ccccc2n2c(CCC(=O)NCc3cccnc3)nnc12,–,
Cc1cc(NC(=O)N2CCn3cccc3C2C)ccc1Br (stereo not drawn),–,
COc1ccc(OC)c(N2C(=O)CSc3c(c4ccccc4n3C)C2C(=O)NCc2ccc(F)cc2)c1 (stereo not drawn),–,
CCCOc1ccc(CN2C(=O)c3c(C(=O)OC)ncn3CC2(C)C(=O)NCc2ccccc2)cc1 (stereo not drawn),–,
O=C(c1cc(-c2ccccc2)n[nH]1)N1CCc2c(nc(-c3ccccc3)[nH]c2=O)C1,+,MTase-Glo counter=–
CCN(CC)Cc1cnc2c(C(=O)N3CCCN4CCC[C@H]4C3)cnn2c1,+,MTase-Glo counter=–
Cc1noc(C)c1-c1cc(-c2ccc(CN(C)C)cc2)cn2cncc12,+,MTase-Glo counter=–
CC1CC(C)CN(S(=O)(=O)c2ccc3c(c2)oc(=O)n3CC(=O)N2CCCC2)C1 (stereo not drawn),–,
CCC1c2ccc(C)n2CCN1C(=O)Nc1ccccc1C (stereo not drawn),–,
NC(=O)CCN1CCc2onc(-c3ccccc3F)c2C1,–,
CC1CCN(C(=O)c2cc3n(n2)CC(C)(C(=O)NCc2ccccc2)N(C)C3=O)CC1 (stereo not drawn),–,
COc1ccc(/C=C/C(=O)O[C@@H]2[C@@H](O)[C@@H](O)[C@H](O[C@H]3[C@@H]4C=CO[C@@H](O[C@@H]5O[C@H](CO)[C@@H](O)[C@H](O)[C@H]5O)[C@@H]4[C@@]4(CO)O[C@@H]34)O[C@H]2C)cc1,–,
O=C(Nc1ccccc1)c1cnc2c(c1)N(C(=O)Cc1ccc(O)cc1)CCC2,+,MTase-Glo counter=–
Cc1cc2c(cc3n2CC(C)(C(=O)NC2CCCCCC2)N(Cc2ccccc2F)C3=O)o1 (stereo not drawn),–,
CC1(C(=O)NCc2ccccc2)Cn2c(cc3ccccc32)C(=O)N1Cc1cccc(F)c1 (stereo not drawn),–,
COc1cc(C2Oc3c(O)cc(CCCO)cc3C2CO)ccc1O[C@H]1O[C@H](C)[C@@H](O)[C@H](O)[C@@H]1O (stereo partly drawn),–,
COc1cc(-c2onc(C)c2C(=O)NCCCOC(C)C)cc(OC)c1OC,–,
O=C(O)c1cc([N+](=O)[O-])ccc1NCCCc1ccccc1,–,
C=C1C(=O)O[C@@H]2/C=C(\CO)CC/C=C(\CO)[C@H](OC(C)=O)C(OC(=O)C(C)CC)C12 (stereo partly drawn),–,
Cc1noc(C)c1[S+](=O)([O-])N1CCn2c(nn(-c3ccc(C(F)(F)F)cc3)c2=O)C1,+,MTase-Glo counter=–
COc1cc(CC2COC(c3ccc(OC4OC(CO)C(O)C(O)C4O)c(OC)c3)C2CO)ccc1O (stereo not drawn),–,
CC1CCC(NC(=O)C2(C)Cn3c(cc4occc43)C(=O)N2Cc2ccco2)CC1 (stereo not drawn),–,
O=C(Cc1ccsc1)Nc1ccc2c(N3CCCC3)ncnc2c1,+,MTase-Glo counter=–
COc1ccc2c(c1)CC(NS(=O)(=O)c1ccc(C)cc1)CO2 (stereo not drawn),–,
CCC(C)NC(=O)c1ccc2c(=O)n(C)c3nn(CC(=O)Nc4cc(C)cc(C)c4)c(=O)n3c2c1 (stereo not drawn),–,
SMILES,Methyltransferases,others
CC(=O)Nc1cc(-c2cc(C(=O)NCc3cccnc3)c3c(c2)N(C)CCO3)ccn1,+,MTase-Glo counter=–
Cn1c(=O)c2ccnn2c2ccc(C(=O)NCC3CCN(Cc4ccccc4F)CC3)cc21,+,MTase-Glo counter=–
CN1CCOc2c(C(=O)NCc3cnn(C)c3)cc(-c3ccc([S+](C)(=O)[O-])cc3)cc21,–,
CC(C)c1cc2n(n1)CC(C)(C(=O)NC1CCCCCC1)N(Cc1cccc(F)c1)C2=O (stereo not drawn),–,
Cc1nn2c(c1-c1ccnn1C(C)C)N(C(=O)COc1ccccc1C(N)=O)CCC2,–,
CCC(O)C1CCN(C(=O)c2cnn3cc(CN(CC)CC)cnc23)CC1 (stereo not drawn),–,
Cn1cc(-c2cc3c(ccn3Cc3ccncc3)c(N3CCOCC3)n2)cn1,+,MTase-Glo counter=–
COc1cc([C@H]2c3cc(O)c(OC)cc3C[C@@H](CO[C@@H]3O[C@H](CO)[C@@H](O)[C@H](O)[C@H]3O)[C@@H]2CO)ccc1O,–,
COc1ccc2nc([C@H]3CCN(Cc4cccnc4)C3)[nH]c2c1,–,
Cc1ccc(C(=O)COC(=O)C(Cc2c[nH]c3ccccc23)NC(=O)c2ccco2)cc1 (stereo not drawn),–,
CC1(C(=O)NC2CCCCCC2)Cn2c(cc3sccc32)C(=O)N1C1CCCc2ccccc21 (stereo not drawn),–,
C[C@@H](OC(=O)/C=C/c1ccc(O)cc1)C1=C[C@]2(C=C[C@@H]3C(C(=O)O)=CO[C@@H](O[C@@H]4O[C@H](CO[C@@H]5O[C@H](CO)[C@@H](O)[C@H](O)[C@H]5O)[C@@H](O)[C@H](O)[C@H]4O)[C@@H]32)OC1=O,–,
CC(C)CCn1c(=O)c2ccccc2n2c(SCc3ccccc3)nnc12,–,
CC(C)(C)n1nnnc1C1CC2(CCOCC2)C(=O)N1Cc1cccs1 (stereo not drawn),–,
CC1CCN(S(=O)(=O)c2ccc3c(ccn3CC(=O)NC(C)c3ccccc3)c2)CC1 (stereo not drawn),–,
Cc1ccc(CNC(=O)CCc2nnc3n(CCCOC(C)C)c(=O)c4ccccc4n23)cc1,–,
